Assay [1] is described as follows: NCI Yeast Anticancer Drug Screen. Data for the rad50 strain (AID 155).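 Further: 0% = growth of vehicle-only cultures of the same strain.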 To be noted: S. cerevisiae rad50 strain growth inhibition; at 50.0 µM; hits give high values. Summed up:
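Growth of the mutant yeast was measured after compound exposure and referenced to vehicle-treated cultures.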

The nature of assay [2]: NCI Yeast Anticancer Drug Screen. Data for the mec2-1 strain (AID 157). As to conditions: S. cerevisiae mec2-1 strain, at 50.0 µM, hits give high values. Summed up:
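Growth inhibition is read against vehicle-treated controls after compound exposure of the mec2-1 yeast strain, which is defective in DNA damage repair or cell cycle control.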

Assay [3] is described as follows: NCI Yeast Anticancer Drug Screen. Data for the sgs1 mgt1 strain (AID 161).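 Further: 0% = growth of cultures given vehicle only.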 As to conditions: S. cerevisiae sgs1 mgt1 strain, at 50.0 µM, hits give high values. Summed up:
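Compounds are added to genetically altered yeast, and growth is compared with cultures given vehicle alone to give percent inhibition.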

Assay [4] can be described thus: NCI Yeast Anticancer Drug Screen. Data for the cln2 rad14 strain (AID 165).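 Further: 0% = growth equal to vehicle treated cultures.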 As to conditions: S. cerevisiae cln2 rad14 strain, at 50.0 µM, hits give high values. Summed up: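 Growth inhibition, relative to vehicle-treated controls, is the read-out. The test organism is a yeast strain with defined genetic alterations, cln2 rad14.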
A short description of assay [5]: NCI Yeast Anticancer Drug Screen. Data for the bub3 strain (AID 167). To be noted: S. cerevisiae bub3 mutant strain, at 50.0 µM, hits give high values. Summed up:
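Whole-cell yeast assay. The mutant strain was incubated with compounds, and growth inhibition was determined by comparison with vehicle-treated cells.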

A short description of assay [6]: NCI Yeast Anticancer Drug Screen. Data for the mlh1 rad18 strain (AID 175). To be noted: S. cerevisiae mlh1 rad18 strain growth inhibition; at 50.0 µM; hits give high values. In outline:
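Cells of a genetically altered yeast strain, deficient in DNA damage repair, were treated with compound. Their growth was then compared with that of vehicle-treated cultures to give inhibition.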

Results on 20 compounds are retold here after PubChem BioAssay (NCI).

The panel holds about 79,000 compounds, 15% with a hit somewhere; the sample as a whole holds those more often. Unmarked numbers belong to inactive results. Active and inactive are the calls of the source. No stated cut-off is given here; in the data, active means growth inhibition above about 70%; inactive means the rest.

With `C[N+](C)(Cn1nc(Cl)c2ccc([N+](=O)[O-])cc21)Cn1nc(Cl)c2ccc([N+](=O)[O-])cc21`, the growth inhibition in assay [1] is 43.6%; in assay [2], -5%; in assay [3] it was 18.8%; in assay [4] it was 28.1%; in assay [5] it was -0.25%; in assay [6], 27.9%.
On to `COC(=O)c1[nH]c(C)c(C(=O)OC)c1C`, for which the growth inhibition in assay [1] was -8.5%; in assay [2], -27.7%; in assay [3], -3.1%; in assay [4], -5%; in assay [5] it was -13.2%; in assay [6] it was -12.8%.
Regarding `C/C(=C/OS(=O)(=O)C(F)(F)F)c1ccccc1`, the growth inhibition in assay [1] was -22.3%; in assay [2], -0.2%; in assay [3], -3.2%; in assay [4], -8.55%; in assay [5], -1.5%; in assay [6] it was 4.25%.
With `CCO[C@H]1c2cc3c(cc2[C@@H](c2cc(OC)c(OC)c(OC)c2)[C@H]2C(=O)OC[C@@H]21)OCO3`, the growth inhibition is 11.4% in assay [1]; 6.25% in assay [2]; 26.9% in assay [3]; 28.7% in assay [4]; 12.7% in assay [5]; 24.9% in assay [6].
For the compound `COc1cc(C)c2c([N+](=O)[O-])cc([N+](=O)[O-])c(OC)c2n1`, the growth inhibition in assay [1] was 12%; in assay [2] it was 17.9%; in assay [3], 4%; in assay [4] it was 3.85%; in assay [5], -10.2%; in assay [6] it was 7.05%.
Consider `CCc1ccc(NC(=S)NC(=O)C(C)Oc2ccccc2)cc1` (stereo not given), for which the growth inhibition in assay [1] is 39.5%; in assay [2], 21.6%; in assay [3], 54.7%; in assay [4], 15.1%; in assay [5] it was 78.8% (active); in assay [6] it was 8.9%.
As to `O=P(CCC(F)(F)C(F)(F)C(F)(F)C(F)(F)C(F)(F)C(F)(F)C(F)(F)F)(N1CC1)N1CC1`, the growth inhibition in assay [1] was 25.4%; in assay [2] it was -1.9%; in assay [3] it was 8.15%; in assay [4] it was -9.75%; in assay [5], -1.2%; in assay [6] it was 1.95%.
Take `O=c1[nH]cc(SSc2c[nH]c(=O)[nH]c2=O)c(=O)[nH]1`: the growth inhibition in assay [1] is 13.4%; in assay [2], 15.7%; in assay [3], 4.2%; in assay [4], -25.3%; in assay [5], 29.9%; in assay [6], 12.9%.
For `CCCC=NCCCC`, the growth inhibition in assay [1] is -17.1%; in assay [2] it was -7.55%; in assay [3] it was -35.6%; in assay [4], -67%; in assay [5], -30%; in assay [6], -24.4%.
Turning to `Oc1cccc2ccc(Br)nc12`, the growth inhibition in assay [1] is -10.1%; in assay [2], 15.2%; in assay [3], 7.25%; in assay [4], 4.9%; in assay [5] it was 5.45%; in assay [6] it was -3.25%.
With `Cc1cc(N(CCC#N)S(=O)(=O)c2ccccc2)ccc1/C=C1\N=C(c2ccc(Cl)cc2)OC1=O`, the growth inhibition in assay [1] was -4.5%; in assay [2], 6.9%; in assay [3] it was 7.8%; in assay [4], -18.6%; in assay [5] it was -2.7%; in assay [6], 17.4%.
On to `O=C(Nc1ccc(Br)cc1)Oc1ccc(-c2ccccc2)cc1`, for which the growth inhibition in assay [1] was 28.9%; in assay [2] it was 9.15%; in assay [3], 4.6%; in assay [4] it was 18.1%; in assay [5], 41.8%; in assay [6] it was 18.4%.
Take `CCCC(=O)OCC(O)CO` (stereo not given): the growth inhibition is 12.2% in assay [1]; 1.5% in assay [2]; 1.3% in assay [3]; 18.5% in assay [4]; 4.1% in assay [5]; 18.6% in assay [6].
Consider `CCC1(CC)C(=O)N(C(=O)c2ccccc2)N(C(=O)c2ccc(Cl)cc2)C1=O`, for which the growth inhibition in assay [1] was 20.9%; in assay [2] it was 18.7%; in assay [3], 34.5%; in assay [4], 32.5%; in assay [5], 46.8%; in assay [6], -79.8%.
For `CCc1n[nH]c(=S)n1/N=C/c1ccc(-c2ccc([N+](=O)[O-])cc2)o1`, the growth inhibition in assay [1] is 14.6%; in assay [2], -17.6%; in assay [3], -14%; in assay [4] it was 9.85%; in assay [5], -14.1%; in assay [6], 10.3%.
`Cc1cc(Oc2cnc(=O)[nH]c2)cs1`: the growth inhibition in assay [1] is 27.1%; in assay [2] it was 22.4%; in assay [3] it was 19.9%; in assay [4], 1.7%; in assay [5] it was 12%; in assay [6] it was 10.9%.
As for `CNC(=O)/C=C/C1=CN2C(=O)c3ccc(C)c(O)c3NC(OC)C2C1` (stereo not given), the growth inhibition in assay [1] was 91.5% (active); in assay [2], 93.7% (active); in assay [3], 93% (active); in assay [4], 92.6% (active); in assay [5] it was 92.3% (active); in assay [6] it was 89.2% (active).
Consider `O=C1C2C3C=C4c5ccccc5N(c5ccccc5)C4(C2C(=O)N1c1ccc([N+](=O)[O-])cc1)[C@H]1C(=O)N(c2ccc([N+](=O)[O-])cc2)C(=O)[C@@H]31` (stereo not given in full), for which the growth inhibition in assay [1] was 14.7%; in assay [2] it was 22.1%; in assay [3] it was 21.9%; in assay [4], 13.2%; in assay [5], 28%; in assay [6] it was 19.1%.
For `CCOC(=O)c1sc2c(c1OC(=O)c1ccccc1)c(=O)n(-c1ccccc1)c(=S)n2-c1ccccc1`, the growth inhibition was 21% in assay [1]; 15.9% in assay [2]; 30.1% in assay [3]; 24.9% in assay [4]; 29.2% in assay [5]; 33.7% in assay [6].
Regarding `CC(=O)NC(CCCCNC(=O)OC(C)(C)C)C(=O)O` (stereo not given), the growth inhibition in assay [1] was -31.9%; in assay [2] it was -42.2%; in assay [3] it was -23.2%; in assay [4], 7.45%; in assay [5], -2.85%; in assay [6] it was -39.1%.
